The whole screen tested about 57,000 sequences, of which about 3,500 (6.1%) were called active. Rule as the data show it: active = GI50 up to about 1.1 µM and inactive = higher. The full list was thinned out, with actives kept by preference. Entries with a potency or affinity are not part of this list.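 Where inhibition never reached the appropriate level, the endpoint shown equals the highest concentration tested. Otherwise, values were interpolated linearly from a five-concentration, 48-hour dose response in 96-well plates. At the GI50, growth is halved.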
Test system: 786-0
Test: NCI tumour cell line growth inhibition, 48 h

Row | Substance | GI50 [nM]
1 | [Bis(aminomethyl)tetramethylenesilane]dichloropaltinum(II), CHEMBL2146205 | 5780
2 | [Bis(aminomethyl)diethylsilane]tetrachloroplatinum(IV), CHEMBL2146203 | 2180
3 | [Bis(aminomethyl)tetramethylenesilane]tetrachloropaltinum(IV), CHEMBL2146189 | 3100
4 | [Bis(aminomethyl)ethylmethylsilane]tetrachloroplatinum(IV), CHEMBL2146192 | 1340
5 | CISPLATIN, CHEMBL11359 | 1100
6 | [Bis(aminomethyl)dimethylsilane]dichloroplatinum (II), CHEMBL2146201 | 6140
7 | [Bis(aminomethyl)pentamethylenesilane]dichloropaltinum(II), CHEMBL2146202 | 916
8 | [Bis(aminomethyl)pentamethylenesilane]tetrachloropaltinum(IV), CHEMBL2146204 | 1220
9 | [Bis(aminomethyl)dimethylsilane]tetrachloroplatinum(IV), CHEMBL2146190 | 2120
10 | mu-(1,7-nanodiamine-N,N')bis-(cis-aminedichloroplatimum (II)), CHEMBL2146215 | 8730
11 | cis-Bis[[(trimethylsilyl)methyl]amino]tetrachloroplatinum(IV), CHEMBL2146191 | 5710
